Data taken from the supplement of paper PMC11732987, “Enantioselective OTUD7B fragment discovery through chemoproteomics screening and high-throughput optimisation” (Communications Chemistry, 2025).

Key:
Experiment in all cases: log2 ratio of Biotin-Ahx-Ub-VS probe labelling (fragment/DMSO); higher = less target engagement (more negative = stronger competition), active = hit call of the paper (q ≤ 0.05, log2 ratio ≤ -1)
Details in all cases: compound concentration: 200 uM; treatment time: 3 h
USP19 = biological target: T1, USP19 (UniProt O94966)
T1 sequence (whole entry): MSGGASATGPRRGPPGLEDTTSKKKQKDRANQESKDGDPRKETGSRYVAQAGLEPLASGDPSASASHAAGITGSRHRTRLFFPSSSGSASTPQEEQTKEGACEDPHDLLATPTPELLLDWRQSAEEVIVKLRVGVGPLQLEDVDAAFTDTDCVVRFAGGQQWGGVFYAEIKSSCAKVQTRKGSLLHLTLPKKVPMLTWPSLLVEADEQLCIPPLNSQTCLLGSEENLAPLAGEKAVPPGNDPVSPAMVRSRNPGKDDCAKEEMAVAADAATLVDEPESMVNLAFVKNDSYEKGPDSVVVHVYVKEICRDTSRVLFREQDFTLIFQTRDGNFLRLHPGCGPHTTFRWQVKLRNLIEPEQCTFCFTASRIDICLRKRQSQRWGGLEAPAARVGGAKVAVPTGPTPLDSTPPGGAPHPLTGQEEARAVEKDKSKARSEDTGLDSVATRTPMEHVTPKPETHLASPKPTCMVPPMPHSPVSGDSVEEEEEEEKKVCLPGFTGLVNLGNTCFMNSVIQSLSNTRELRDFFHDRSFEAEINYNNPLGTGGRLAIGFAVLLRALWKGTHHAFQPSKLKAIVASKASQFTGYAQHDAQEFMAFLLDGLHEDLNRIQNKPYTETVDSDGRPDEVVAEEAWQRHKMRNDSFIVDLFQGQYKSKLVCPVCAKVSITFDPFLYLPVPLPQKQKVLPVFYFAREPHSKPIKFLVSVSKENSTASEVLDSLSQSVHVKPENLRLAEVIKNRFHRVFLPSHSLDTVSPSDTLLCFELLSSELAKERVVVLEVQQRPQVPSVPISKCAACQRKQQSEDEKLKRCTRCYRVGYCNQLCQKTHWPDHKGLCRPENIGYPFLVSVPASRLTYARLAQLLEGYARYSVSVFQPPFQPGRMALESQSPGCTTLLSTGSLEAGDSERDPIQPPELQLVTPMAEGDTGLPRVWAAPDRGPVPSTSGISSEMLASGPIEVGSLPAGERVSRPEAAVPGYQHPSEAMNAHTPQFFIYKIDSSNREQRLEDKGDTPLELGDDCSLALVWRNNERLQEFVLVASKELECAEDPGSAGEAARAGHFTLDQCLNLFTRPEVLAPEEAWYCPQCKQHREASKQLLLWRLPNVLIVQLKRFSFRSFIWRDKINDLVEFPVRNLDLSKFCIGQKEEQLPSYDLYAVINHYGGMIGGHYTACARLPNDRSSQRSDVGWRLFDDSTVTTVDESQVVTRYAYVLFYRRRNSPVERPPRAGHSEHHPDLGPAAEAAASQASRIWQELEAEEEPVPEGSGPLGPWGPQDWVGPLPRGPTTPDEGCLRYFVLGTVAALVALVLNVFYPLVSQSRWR
Summary of the method: (§1)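 Labelled DUBs from HEK293T lysate were NeutrAvidin-enriched, digested with LysC and trypsin, and run by diaPASEF LC-MS/MS. Before that, each 495 µg sample in Tris/CHAPS/IGEPAL buffer with protease inhibitors was treated in triplicate with fragment at 200 µM or vehicle for 3 h, then with Biotin-Ahx-Ub-VS at 0.5 µM final for 1 h. Values are average log2 ratios of fragment over vehicle by unpaired t-test, based on global-median-normalised Spectronaut label-free quantities from proteins with ≥2 unique peptides.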

USP24 = USP24 (UniProt Q9UPU5)
Chain of USP24 (Q9UPU5 whole entry): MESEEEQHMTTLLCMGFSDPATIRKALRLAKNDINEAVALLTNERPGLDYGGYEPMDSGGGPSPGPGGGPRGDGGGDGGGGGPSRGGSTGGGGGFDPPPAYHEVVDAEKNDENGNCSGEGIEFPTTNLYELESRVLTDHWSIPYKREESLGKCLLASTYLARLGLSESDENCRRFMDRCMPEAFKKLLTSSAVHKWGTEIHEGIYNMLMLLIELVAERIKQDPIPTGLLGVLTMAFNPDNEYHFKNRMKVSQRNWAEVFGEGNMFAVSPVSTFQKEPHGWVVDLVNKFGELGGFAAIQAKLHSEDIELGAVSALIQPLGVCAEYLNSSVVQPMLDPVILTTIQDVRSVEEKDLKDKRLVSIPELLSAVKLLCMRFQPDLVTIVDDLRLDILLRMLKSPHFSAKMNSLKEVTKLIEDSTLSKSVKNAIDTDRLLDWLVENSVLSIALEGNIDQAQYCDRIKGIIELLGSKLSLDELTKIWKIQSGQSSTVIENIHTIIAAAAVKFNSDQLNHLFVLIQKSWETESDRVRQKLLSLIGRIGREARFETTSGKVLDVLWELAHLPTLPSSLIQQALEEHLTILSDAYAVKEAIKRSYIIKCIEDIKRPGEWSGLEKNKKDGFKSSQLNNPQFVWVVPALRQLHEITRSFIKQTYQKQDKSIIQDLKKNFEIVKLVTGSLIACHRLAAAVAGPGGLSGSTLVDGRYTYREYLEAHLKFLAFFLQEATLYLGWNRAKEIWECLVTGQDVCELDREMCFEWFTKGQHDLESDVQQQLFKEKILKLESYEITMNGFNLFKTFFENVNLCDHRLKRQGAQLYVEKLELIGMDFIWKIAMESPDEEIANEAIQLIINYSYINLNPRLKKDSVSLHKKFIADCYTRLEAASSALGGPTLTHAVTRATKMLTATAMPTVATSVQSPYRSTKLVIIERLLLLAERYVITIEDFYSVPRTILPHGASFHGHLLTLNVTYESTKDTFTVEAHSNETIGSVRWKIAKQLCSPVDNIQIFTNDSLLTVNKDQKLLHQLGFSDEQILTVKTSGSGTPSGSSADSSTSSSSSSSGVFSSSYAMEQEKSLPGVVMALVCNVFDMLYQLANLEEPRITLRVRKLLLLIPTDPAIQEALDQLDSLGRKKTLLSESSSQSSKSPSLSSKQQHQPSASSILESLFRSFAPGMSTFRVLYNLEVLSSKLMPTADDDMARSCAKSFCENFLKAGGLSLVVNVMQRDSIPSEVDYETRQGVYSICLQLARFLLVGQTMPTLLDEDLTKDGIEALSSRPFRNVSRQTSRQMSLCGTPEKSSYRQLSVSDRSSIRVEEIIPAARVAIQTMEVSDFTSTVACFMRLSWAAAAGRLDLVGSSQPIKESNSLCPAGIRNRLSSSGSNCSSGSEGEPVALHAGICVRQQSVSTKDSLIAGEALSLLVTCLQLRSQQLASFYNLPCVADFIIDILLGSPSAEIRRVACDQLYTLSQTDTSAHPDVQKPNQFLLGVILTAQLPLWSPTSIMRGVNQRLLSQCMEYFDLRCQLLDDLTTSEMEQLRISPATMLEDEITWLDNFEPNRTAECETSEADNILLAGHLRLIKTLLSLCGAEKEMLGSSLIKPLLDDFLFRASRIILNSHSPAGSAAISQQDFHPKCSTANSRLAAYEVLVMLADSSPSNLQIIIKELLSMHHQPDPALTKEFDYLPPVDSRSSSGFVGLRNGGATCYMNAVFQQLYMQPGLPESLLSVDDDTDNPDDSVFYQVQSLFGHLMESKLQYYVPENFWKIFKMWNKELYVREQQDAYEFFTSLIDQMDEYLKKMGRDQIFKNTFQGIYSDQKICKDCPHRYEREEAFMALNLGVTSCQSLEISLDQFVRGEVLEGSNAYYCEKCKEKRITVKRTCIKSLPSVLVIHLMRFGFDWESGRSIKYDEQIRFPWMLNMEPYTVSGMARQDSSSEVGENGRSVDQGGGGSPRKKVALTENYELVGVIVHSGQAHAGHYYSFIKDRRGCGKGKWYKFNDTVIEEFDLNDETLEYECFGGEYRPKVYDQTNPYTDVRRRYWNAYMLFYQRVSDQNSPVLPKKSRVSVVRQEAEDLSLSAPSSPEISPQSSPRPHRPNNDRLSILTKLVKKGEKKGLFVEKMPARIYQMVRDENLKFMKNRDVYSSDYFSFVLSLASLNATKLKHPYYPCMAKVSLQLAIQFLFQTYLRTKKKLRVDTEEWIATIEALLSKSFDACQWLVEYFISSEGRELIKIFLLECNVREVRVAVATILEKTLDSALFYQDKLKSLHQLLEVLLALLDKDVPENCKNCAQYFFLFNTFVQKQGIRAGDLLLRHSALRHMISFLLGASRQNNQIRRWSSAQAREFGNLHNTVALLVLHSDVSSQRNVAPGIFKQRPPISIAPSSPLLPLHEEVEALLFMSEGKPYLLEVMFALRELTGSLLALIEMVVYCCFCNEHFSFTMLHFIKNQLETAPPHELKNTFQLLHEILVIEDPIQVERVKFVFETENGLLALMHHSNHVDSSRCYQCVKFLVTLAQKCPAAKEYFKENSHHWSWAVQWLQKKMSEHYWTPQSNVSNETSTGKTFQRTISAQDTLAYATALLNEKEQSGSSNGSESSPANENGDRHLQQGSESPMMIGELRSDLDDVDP
Summary of the method: as §1

USP25 = biological target: T2, USP25 (UniProt Q9UHP3)
T2 sequence (whole entry): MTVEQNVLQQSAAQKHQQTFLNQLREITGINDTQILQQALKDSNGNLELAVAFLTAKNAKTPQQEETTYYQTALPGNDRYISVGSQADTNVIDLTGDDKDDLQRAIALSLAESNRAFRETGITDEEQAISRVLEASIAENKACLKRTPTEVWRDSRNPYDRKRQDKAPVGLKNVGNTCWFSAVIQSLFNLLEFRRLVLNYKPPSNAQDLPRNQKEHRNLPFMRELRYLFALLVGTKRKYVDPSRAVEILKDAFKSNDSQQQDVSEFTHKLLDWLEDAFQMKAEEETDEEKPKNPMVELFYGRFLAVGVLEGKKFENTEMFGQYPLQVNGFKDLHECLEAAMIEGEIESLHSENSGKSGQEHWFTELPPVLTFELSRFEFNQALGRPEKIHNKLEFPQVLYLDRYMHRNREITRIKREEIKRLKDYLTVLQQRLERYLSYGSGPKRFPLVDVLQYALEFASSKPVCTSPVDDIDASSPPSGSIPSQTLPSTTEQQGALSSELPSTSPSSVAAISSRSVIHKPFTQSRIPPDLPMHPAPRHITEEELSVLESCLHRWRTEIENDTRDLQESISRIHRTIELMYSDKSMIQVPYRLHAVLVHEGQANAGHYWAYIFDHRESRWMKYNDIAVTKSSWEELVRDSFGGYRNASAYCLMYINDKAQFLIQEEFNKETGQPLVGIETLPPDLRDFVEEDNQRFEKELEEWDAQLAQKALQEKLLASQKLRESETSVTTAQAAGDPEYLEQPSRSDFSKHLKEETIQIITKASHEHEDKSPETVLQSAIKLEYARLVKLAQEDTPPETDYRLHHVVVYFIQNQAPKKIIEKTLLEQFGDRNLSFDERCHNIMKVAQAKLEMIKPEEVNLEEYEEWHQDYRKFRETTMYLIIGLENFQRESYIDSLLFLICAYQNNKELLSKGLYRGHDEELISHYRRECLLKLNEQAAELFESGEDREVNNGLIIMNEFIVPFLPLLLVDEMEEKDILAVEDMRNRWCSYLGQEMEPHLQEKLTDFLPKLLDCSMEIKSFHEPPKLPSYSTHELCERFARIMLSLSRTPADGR
Summary of the method: as §1

USP28 = biological target: T3, USP28 (UniProt Q96RU2)
T3 sequence (whole entry): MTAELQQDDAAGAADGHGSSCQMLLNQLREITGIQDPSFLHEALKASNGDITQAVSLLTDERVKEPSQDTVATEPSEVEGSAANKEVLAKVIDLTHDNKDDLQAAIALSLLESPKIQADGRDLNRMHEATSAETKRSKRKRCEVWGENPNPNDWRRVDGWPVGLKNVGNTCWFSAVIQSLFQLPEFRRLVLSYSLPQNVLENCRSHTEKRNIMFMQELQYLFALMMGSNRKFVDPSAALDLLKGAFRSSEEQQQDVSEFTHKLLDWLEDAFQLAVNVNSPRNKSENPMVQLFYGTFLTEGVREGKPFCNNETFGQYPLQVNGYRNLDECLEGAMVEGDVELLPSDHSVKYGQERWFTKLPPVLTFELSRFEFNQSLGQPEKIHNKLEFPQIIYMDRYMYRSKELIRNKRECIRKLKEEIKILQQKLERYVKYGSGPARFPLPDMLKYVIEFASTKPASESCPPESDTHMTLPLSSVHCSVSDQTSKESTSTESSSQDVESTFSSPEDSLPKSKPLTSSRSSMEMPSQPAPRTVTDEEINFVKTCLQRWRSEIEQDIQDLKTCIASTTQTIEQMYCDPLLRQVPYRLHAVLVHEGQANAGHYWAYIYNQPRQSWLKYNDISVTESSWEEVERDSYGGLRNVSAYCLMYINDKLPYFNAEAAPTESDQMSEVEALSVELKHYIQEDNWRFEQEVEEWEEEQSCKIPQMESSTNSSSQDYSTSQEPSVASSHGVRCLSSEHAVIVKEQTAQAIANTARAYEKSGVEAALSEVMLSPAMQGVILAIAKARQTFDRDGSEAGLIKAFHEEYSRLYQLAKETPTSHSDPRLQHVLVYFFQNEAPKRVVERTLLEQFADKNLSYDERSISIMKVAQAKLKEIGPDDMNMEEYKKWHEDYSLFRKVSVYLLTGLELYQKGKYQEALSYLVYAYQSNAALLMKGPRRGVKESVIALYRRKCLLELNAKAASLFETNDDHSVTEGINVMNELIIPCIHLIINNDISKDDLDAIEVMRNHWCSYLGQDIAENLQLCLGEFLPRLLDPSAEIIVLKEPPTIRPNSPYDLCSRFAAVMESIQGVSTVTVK
Summary of the method: as §1

Measured: log2 ratio of Biotin-Ahx-Ub-VS probe labelling

O=C(CCl)NCc1cccc(N2CCCC2=O)c1
inactive: USP19 0.025 | USP24 0.00291 | USP25 -0.383 | USP28 -0.252
